Measurements taken from PubChem BioAssay (NCI).
The panel holds about 83,000 compounds, 20% with a hit somewhere; the sample as a whole holds those more often.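 Values shown are percent growth following 48 h exposure of cells in 96-well plates to a single concentration of compound; below 10 was considered active.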 Calls of active or inactive are those of the source.

How the values were obtained:
Assay in all cases: NCI-60 one-dose screen, 48 h (100 = growth as untreated, 0 = no growth, -100 = all killed)
Settings in all cases: 10 µM
[1] = tested on: RPMI-8226 leukemia
[2] = tested on: OVCAR-8 ovarian
[3] = tested on: OVCAR-5 ovarian
[4] = tested on: OVCAR-4 ovarian
[5] = tested on: SK-OV-3 ovarian
[6] = tested on: IGROV1 ovarian
[7] = tested on: OVCAR-3 ovarian
[8] = tested on: HS 578T breast
[9] = tested on: NCI/ADR-RES ovarian
[10] = tested on: BT-549 breast
[11] = tested on: MDA-MB-435 melanoma
[12] = tested on: SW-620 colon
[13] = tested on: MCF7 breast
[14] = tested on: HCC-2998 colon
[15] = tested on: KM12 colon
[16] = tested on: T-47D breast
[17] = tested on: HCT-116 colon

Measured: growth

COc1ccc(C2=NN(C(=O)c3ccc(S(C)(=O)=O)cc3)C(c3ccc(OC)c(OC)c3)C2)c(OC)c1 (stereo not drawn)
inactive: [1] 110% | [2] 108% | [3] 107% | [4] 106% | [5] 84.2% | [6] 106% | [7] 99.9% | [8] 101% | [9] 107% | [10] 91.6% | [11] 108% | [12] 105% | [13] 98.7% | [14] 102% | [15] 100%

CCN(CC)Cc1cc(Nc2ccnc3cc(Cl)ccc23)ccc1OC
inactive: [1] 72.2% | [2] 91.7% | [3] 109% | [4] 68.2% | [5] 102% | [6] 94.5% | [7] 93.6% | [9] 89.5% | [16] 102% | [10] 110% | [11] 77.9% | [12] 64.1% | [13] 86.7% | [17] 69.1% | [14] 81% | [15] 83.5%

COc1ccc(-c2nc3sc(-c4ccc(OC)cc4)c(-c4ccc(OC)cc4)n3c2/C=C/c2ccc(C(C)C)cc2)cc1
inactive: [1] 97.4% | [2] 97% | [3] 94.6% | [4] 90.8% | [5] 97.4% | [6] 111% | [7] 100% | [9] 106% | [16] 97.2% | [10] 98.6% | [11] 98.7% | [12] 99.7% | [13] 90.4% | [17] 94.4% | [14] 111% | [15] 102%

COc1ccccc1/C=C/C(=O)c1ccccc1
active: [1] -36.2%
inactive: [2] 61.8% | [3] 105% | [4] 70.2% | [5] 118% | [6] 28.8% | [7] 59.9% | [9] 86.7% | [16] 94.8% | [10] 88.4% | [11] 70.7% | [12] 14.9% | [13] 32.2% | [17] 55.3% | [14] 101% | [15] 27.9%

COc1ccc2c(c1OC)O/C(=C\c1ncc([N+](=O)[O-])n1C)C2=O
active: [2] -18.2% | [6] -14.8% | [10] -41.3% | [11] -76.4% | [12] -21.2% | [17] 4.48%
inactive: [1] 34.9% | [3] 53.7% | [4] 78.9% | [5] 24.8% | [8] 46.5% | [9] 15.1% | [16] 94.8% | [13] 28.9% | [14] 34.6% | [15] 43.1%

O=C(CC(C(=O)c1ccccc1)N1CCOCC1)c1ccccc1 (stereo not drawn)
inactive: [1] 40.5% | [2] 97.3% | [3] 95.5% | [4] 106% | [5] 98.3% | [6] 106% | [8] 99% | [9] 98% | [16] 72.1% | [10] 99.6% | [11] 107% | [12] 60.8% | [13] 43.4% | [17] 77.3% | [14] 104% | [15] 105%

COc1cc([C@@H]2c3cc4c(cc3C(Br)[C@H]3COC(=O)[C@H]23)OCO4)cc(OC)c1OC (stereo partly drawn)
active: [1] -25.8% | [2] -27.5% | [5] -18.4% | [6] -21% | [7] -81.5% | [9] -45.9% | [11] -42% | [17] -34.7% | [15] -81.3%
inactive: [3] 24.7% | [4] 17.3% | [16] 31.3%

O=C(NN1C(=O)CSC1c1ccc(Cl)cc1)c1cccnc1 (stereo not drawn)
inactive: [1] 74.8% | [2] 99.7% | [3] 86.7% | [4] 118% | [5] 106% | [6] 112% | [7] 121% | [9] 91.4% | [16] 102% | [10] 102% | [11] 87.3% | [17] 86.9% | [15] 94.2%

O=[N+]([O-])c1cccc(N=Cc2ccc3c(c2)OCO3)c1
inactive: [1] 104% | [2] 97.3% | [3] 116% | [4] 104% | [5] 110% | [6] 109% | [7] 112% | [9] 105% | [16] 103% | [11] 102% | [12] 108% | [13] 103% | [17] 106% | [14] 98.3% | [15] 112%

COc1cc(/C(=C2/O[C@@H]([C@H]3COC(C)(C)O3)[C@H]3OC(C)(C)O[C@@H]23)c2ccc3ccccc3c2)cc(OC)c1OC
active: [7] -6.76% | [17] -56.4%
inactive: [1] 36.8% | [2] 18.9% | [3] 38.2% | [4] 25.7% | [5] 51.4% | [6] 21.4% | [9] 25.9% | [11] 26.2% | [13] 22.8% | [15] 33.4%

O=C(Cc1csc2nc(-c3ccc(Cl)cc3)cn12)N/N=C/c1ccccc1O
inactive: [1] 23.6% | [2] 41.6% | [3] 58.2% | [4] 43.2% | [5] 52.7% | [6] 11.7% | [7] 13.9% | [9] 41.3% | [10] 62.6% | [11] 67.4% | [13] 42.5% | [17] 36.6% | [15] 36.5%

Fc1ccc(-c2nnc(-c3c(-c4ccc(F)cc4)nc4ccccn34)o2)cc1
inactive: [1] 85.1% | [2] 36.7% | [3] 99.9% | [4] 88.8% | [5] 85.3% | [6] 114% | [7] 90.3% | [9] 67.7% | [10] 60.2% | [11] 85.1% | [12] 91.1% | [13] 59.8% | [17] 45.4% | [14] 94.1% | [15] 79.9%

CCN(CCCCCCCCCCN1CC(=O)N(CCCCCCCCCCN(CC)Cc2ccccc2OC)CC1=O)Cc1ccccc1OC
active: [1] -70.2% | [2] -77.1% | [3] 8.29% | [5] -38.5% | [6] -66.3% | [7] -62.6% | [9] -32.9% | [16] -66.5% | [11] -72% | [13] -89.2% | [17] -95.2% | [15] -76.2%
inactive: [4] 10.2%
